Test [1] can be described thus: compound effects on lung adenocarcinoma cell viability – A549, calcein-AM fluorescence, 48 h, basal, profiling panel (AID 1162). Particulars: higher = more signal.
Test [2] in a line: compound effects on differentiated 3T3-L1 adipocyte viability – cell-based, 3T3-L1 adipocytes, calcein-AM fluorescence, 48 h, basal, profiling panel (AID 1163). Particulars: 3T3-L1 adipocytes viability, higher = more signal.
Test [3] can be described thus: compound effects on hepatocellular carcinoma cell viability – HepG2, calcein-AM fluorescence, 48 h, basal, profiling panel (AID 1164). Particulars: higher = more signal.
Test [4] is described as follows: compound effects on multiple myeloma cell viability – MM1S, calcein-AM fluorescence, 48 h, basal, profiling panel (AID 1165).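 Further: viability of MM1S multiple myeloma cells under basal unstimulated conditions.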 The following applies: higher = more signal.
Test [5] can be described thus: calcein-AM signal in unstimulated myeloma cells – cell-based, calcein-AM fluorescence, 48 h, PK04 Diversity Set, profiling panel (AID 1166).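 Further: cells grown under basal conditions without added stimulus.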 Particulars: RPMI8226 myeloma viability, higher = more signal.
Test [6] is described as follows: JC-1 mitochondrial signal, unstimulated HepG2 cells – cell-based, JC-1 fluorescence, 24 h, 100 nL compound, profiling panel (AID 1167). The following applies: HepG2 mitochondrial potential, higher = more signal.
Test [7] can be described thus: JC-1 mitochondrial signal, unstimulated adipocytes – cell-based, JC-1 fluorescence, 3T3-L1 adipocytes, 24 h, 100 nL compound, profiling panel (AID 1168). Particulars: JC-1 mitochondrial fluorescence, higher = more signal, called active from +8 up or from −8 down.
The nature of test [8]: JC-1 mitochondrial signal, unstimulated myeloma cells – cell-based, JC-1 fluorescence, RPMI8226, 24 h, 100 nL compound, profiling panel (AID 1169). Particulars: JC-1 mitochondrial potential fluorescence, higher = more signal.
Test [9] is described as follows: JC-1 mitochondrial signal, unstimulated MM1S myeloma – cell-based, JC-1 fluorescence, 24 h, 100 nL compound, profiling panel (AID 1170). The following applies: MM1S mitochondrial potential, higher = more signal.
Test [10] can be described thus: resazurin metabolic signal in A549 cells – cell-based, resazurin fluorescence, 24 h, PK04 Diversity Set, profiling panel (AID 1171). Particulars: A549 viability, higher = more signal, called active from +8 up or from −8 down. On the technique in general: Alamar Blue is a resazurin reagent that responds to reducing activity.

These results are taken from PubChem BioAssay.

The source made the active and inactive calls.
Further: test concentration not given here.

`CN1C(=O)C2C=CC(C(O)c3ccc([N+](=O)[O-])cc3)N(Nc3ccccc3)C2C1=O` (stereo not given): the z-score in [1] is -1.06; in test [2], -1.33; in [3], -0.581; in test [4] it was 0.13; in [5], -0.772; in [6], -1.05. Also, the z-score is -1.92 (inactive) in [7], -0.199 in [8], -0.522 in test [9] and -1.36 (inactive) in test [10].

`CCOC(=O)C[C@H]1[C@H](OC(=O)c2cc3ccccc3oc2=O)[C@@H](NC(=O)c2ccc(-c3ccccc3)cc2)c2cc(OCCCO)ccc2N1C(=O)Cc1ccc(OC)cc1`: the z-score is -0.382 in test [1]; 1 in test [2]; 0.0719 in test [3]; 0.17 in test [4]; -0.84 in test [5]; -0.0623 in test [6]. For the same compound, the z-score was -1.08 (inactive) in test [7], -0.97 in test [8], -0.0508 in test [9] and 0.0573 (inactive) in test [10].

For the compound `CC1C2C(CCCO)=CC(C3C(=O)N(C(N)=O)C(=O)C23)N1Cc1cccc(OC(F)(F)F)c1` (stereo not given), the z-score is -0.846 in test [1]; -0.528 in test [2]; 0.192 in [3]; -0.486 in test [4]; 0.244 in test [5]; -0.632 in [6]. Moreover, the z-score in test [7] is -0.795 (inactive); in test [8], 0.787; in test [9], -0.547; in test [10], -0.13 (inactive).

In the case of `C[N+](C)(C)CCCC[C@@H]1NC(=O)[C@H]2C[C@@H](C(=O)O)[C@@H](c3ccc(O)cc3)N2C1=O`, the z-score in test [1] is 0.434; in test [2], 0.291; in test [3], 0.0336; in test [4], -3.12; in [5] it was 0.442; in test [6], 1.93. The z-score was -0.301 (inactive) in test [7], -0.2 in test [8], -1.26 in [9] and 0.554 (inactive) in test [10].

On to `COC(=O)[C@@]1(Cc2ccc(F)cc2)[C@H]2c3cc(C(=O)N4CCCC4)n(Cc4ccc(C(F)(F)F)nc4)c3C[C@H]2CN1C(=O)c1ccccc1`, for which the z-score in [1] was -0.29; in test [2], 0.585; in test [3], -1.06; in test [4], -2.08; in test [5], -1.37; in [6], 1.69. Moreover, the z-score was -0.439 (inactive) in test [7], -0.799 in [8], -0.873 in test [9] and 0.052 (inactive) in test [10].

For the compound `CCOC(=O)C[C@H]1[C@H](OC(=O)c2ccc(-c3ccccc3)cc2)[C@@H](NC(=O)c2ccc(-c3ccccc3)cc2)c2cc(OCCCO)ccc2N1C(=O)c1ccccc1`, the z-score in test [1] was -0.555; in test [2], -0.132; in test [3], -0.134; in [4], 0.125; in test [5] it was -0.473; in [6], 0.642. The z-score is -0.45 (inactive) in test [7], 0.812 in [8], 0.0869 in [9] and -0.769 (inactive) in [10].

`O=C1NC(=O)C2C1C=CC(C(O)C1CCCCC1)N2Nc1ccccn1` (stereo not given): the z-score in test [1] is -1.05; in test [2], -0.608; in [3], -0.484; in test [4], -0.0776; in test [5] it was -0.76; in test [6], -1.45. Further, the z-score in test [7] is -0.894 (inactive); in test [8], -0.573; in test [9], -0.9; in test [10], -0.606 (inactive).

`[N-]=[N+]=NCc1ccccc1[C@H]1OC(c2ccc(OCCCO)cc2)=N[C@@]1(CCS(=O)(=O)c1ccccc1)C(=O)O`: the z-score was 0.0952 in [1]; 0.0313 in test [2]; 0.35 in test [3]; 0.263 in test [4]; -0.829 in test [5]; -1.24 in test [6]. Moreover, the z-score in test [7] was -1.02 (inactive); in test [8] it was -0.278; in test [9], -0.479; in test [10], 0.355 (inactive).

Turning to `CCCCC(=C=CC[C@H](O)c1cccc(OCCO)c1)C[C@H](O)c1cc(Cl)cc(Cl)c1O`, the z-score was 0.827 in [1]; -0.241 in test [2]; 0.358 in test [3]; -3.12 in test [4]; -1.24 in test [5]; 0.0773 in test [6]. For the same compound, the z-score in [7] is 0.309 (inactive); in test [8], -0.00147; in test [9], -1.05; in test [10], 1.57 (inactive).

As to `COC(=O)[C@H]1N=C(c2ccc(OCCCO)cc2)O[C@H]1c1ccccc1N=[N+]=[N-]`, the z-score in [1] is -0.206; in test [2], 0.323; in test [3] it was -0.151; in test [4], -0.862; in test [5], -1.44; in [6] it was -0.434. Also, the z-score is -0.419 (inactive) in test [7], -0.739 in test [8], 0.567 in [9] and -0.15 (inactive) in [10].

Regarding `COc1cccc(C)c1NC(=O)O[C@H]1[C@H](OC(=O)Nc2ccccc2-c2ccccc2)[C@@H](OC(=O)Nc2ccccc2-c2ccccc2)[C@@H](OC)O[C@@H]1CO`, the z-score in test [1] is -2.87; in [2], 0.458; in test [3], -3.51; in test [4], -3.08; in [5] it was -3.27; in test [6], 1.98. The z-score in [7] was 1.62 (inactive); in test [8] it was -0.928; in test [9], -1.41; in [10], -4.57 (inactive).

With `O=C1c2ccccc2[C@@]2(Cc3ccccc3N(CC(F)(F)F)C2=O)[C@H](c2ccc(CO)cc2)N1Cc1ccccc1`, the z-score was -0.293 in [1]; 1.21 in [2]; -1.13 in [3]; 0.191 in test [4]; -2.24 in [5]; -0.631 in [6]. Moreover, the z-score was -2.33 (inactive) in test [7], 0.928 in [8], -1.09 in [9] and -0.279 (inactive) in test [10].

For `CC(C)C[C@@H]1NC(=O)[C@@H]2C[C@H](C(=O)NCCCCCCNC(=O)CS)[C@H](c3ccc(O)cc3)N2C1=O`, the z-score in [1] is 0.191; in test [2] it was 0.963; in test [3], -0.892; in test [4] it was -0.523; in test [5], 0.037; in [6] it was -1.69. Besides, the z-score is -0.226 (inactive) in [7], -0.684 in [8], -0.391 in test [9] and -0.399 (inactive) in [10].

As for `COc1ccc(C(=O)Nc2ccc(CN3C(=O)[C@@]4(O[C@@H](CC(=O)N(CCO)Cc5ccccc5)[C@H]([Si](C)(C)c5ccc(OC)cc5)[C@H]4C)c4ccccc43)cc2)cc1`, the z-score in test [1] was -0.86; in [2], 1.4; in test [3], -1.04; in test [4] it was -0.507; in [5], -1.47; in [6] it was 0.656. Moreover, the z-score in test [7] was 0.816 (inactive); in test [8] it was -0.931; in [9], -0.493; in test [10], -0.861 (inactive).
